Reference: PubChem BioAssay AID1224858 (National Center for Advancing Translational Sciences (NCATS), 2016)
Records with an inconclusive call do not appear. Values without a mark were called inactive. Activity calls are given as the source filed them. Calls follow the shape of the dose curve; as a rule, active = well fitted inhibition curve with a large enough effect; inconclusive = small, poorly fitted or top-dose-only effect; inactive = no such curve, though single readings can be large or run the other way.

Experiment: Confirmation assay for measurement of the activity of small molecule inhibitors on Zika virus induced Caspase-3 activity in human astrocytes
Conditions: ZIKV-induced caspase-3/7 luminescence, 6 h; series mostly up to 46.1 µM; activity, negative = inhibition: at the top concentration
Source text: National Center for Advancing Translational Sciences [NCATS] Johns Hopkins University School of Medicine Florida State University Assay Overview: Increase in the Caspase-3 activity indicates an activation of apoptosis cell death pathway caused by Zika virus infection in certain types of neuronal cells including human neural progenitor cells (hNPCs), astrocytes, and astrocytoma cell line (SNB-19). This cell-based caspase-3 activity assay measures the increased caspase-3 activity in the human astrocytes after a 6-hour Zika virus infection with a luminescence readout. A decrease in the luminescence signal in this assay by small molecule treatment indicates an inhibitory effect of that small molecule on the Zika virus induced caspase-3 activity that may correlate with its effect on reduction of Zika virus caused cell death.
Assay Protocol Summary: The medium for astrocytes contains AM basal medium (ScienCell, Cat.# 1801), AGS (ScienCell, Cat.# 1801), 10% FBS, and 1% Pen/Strep. A Caspase-Glo 3/7 assay kit (catalog number G8092; Promega, Madison, WI) was used to detect caspase-3 activity induced by Zika virus infection in human cells. The reagent mixture was reconstituted as described in the protocol from the manufacturer. Polystyrene tissue culture treated and PDL coated white plates were obtained from Greiner Bio-One (Monroe, NC). Cells were seeded in 384- or 1536-well assay plates and cultured at 37 C with 5% CO2 for 16 to 20 hours. The typical cell seeding density in the 1536-well plate assay is 350 cells/well in 3 ul medium for astrocytes in tissue culture treated plates. Compounds were added to cells and incubated for one hour before addition of ZIKV solution to cells (2 FFU/cell). After incubation at 37 C with 5% CO2 for 6 hours, the reagent mixture of Caspase-Glo 3/7 assay kit was added to each well, followed by incubation at room temperature for 30 minutes. The luminescence intensity of the assay plates was measured using a ViewLux plate reader (PerkinElmer). Data were normalized by using the cell-containing wells without ZIKV as a negative control (0% induction of caspase 3/7 activity) and wells containing ZIKV infected cells (Caspase-3 activity induced) as a positive control (100% induction of caspase 3 activity). The percentage inhibitions of the increased Caspase-3 activity by small molecule inhibitors were then calculated.

SMILES	Potency	activity, negative = inhibition
O=c1c2ccccc2[se]n1-c1ccccc1	7.74 µM (active)	
COC1(CS(=O)c2ccccc2)CCN(CCc2c[nH]c3ccc(F)cc23)CC1 (stereo not drawn)		21.6%
COP(=S)(OC)SCN1C(=O)c2ccccc2C1=O		11.5%
CC(C)N[C@@H]1CCn2c(=O)[nH]c3cccc(c32)[C@@H]1O		-6.93%
O=C1CCC[C@@H]2[C@H]3CCCN4CCC[C@@H](CN12)[C@@H]34		-2.18%
Oc1ccc([C@H]2CNCc3c2ccc(O)c3O)cc1O		-21.6%
CC(O)CN1CCN(CC(=O)[O-])CCN(CC(=O)[O-])CCN(CC(=O)[O-])CC1.[Gd+3] (stereo not drawn)		16.8%
Cc1ccc([N+](=O)[O-])[c]2c1[O][Hg]2	7.74 µM (active)	
O=C1C=CC[C@@H]2[C@H]3CCCN4CCC[C@@H](CN12)[C@@H]34		6.06%
O=C(Nc1ccc(Br)cc1)c1cc(Br)cc(Br)c1O	6.15 µM (active)	
CC(C)[N+](C)(CCC(C(N)=O)(c1ccccc1)c1ccccc1)C(C)C		3.8%
CC(C)[C@H]1C(=O)N[C@H](CO)Cc2c[nH]c3cccc(c23)N1C		-6.86%
O=S(=O)(CC1CS1)c1ccc(Oc2ccccc2)cc1 (stereo not drawn)		-16.3%
